Source: PubChem BioAssay (NCATS)
This is one part of the list. Results filed as inconclusive are left out. Active and inactive are the calls of the source. Calls come from the whole dose curve; as a rule, active = well fitted inhibition curve with a large enough effect; inconclusive = small, poorly fitted or top-dose-only effect, or another doubt; inactive = no such curve, though single readings can be large or run the other way.

The molecules below were run against Luciferin 4-monooxygenase (Photinus pyralis) (UniProt P08659) (assay: Biochemical FLuc counterscreen for small molecule modulators of PMP22 gene expression (AID 1508640; note: % of control where 0% means no effect)). Details: purified P. pyralis FLuc, luminescence, 10 min; series mostly up to 57.5 µM; activity, negative = inhibition: at the top concentration.
Text: Assay Provider: Jim Inglese Ph.D. National Center for Advancing Translational Science, National Institutes of Health, Rockville, MD CMT is a heterogeneous group of neurological disorders that affect approximately 1 in 2,500 people. In particular, the most common form of CMT, CMT1A is genetically linked to the duplication of the PMP22 gene which leads to Schwann cell overexpression, thus manifesting itself as a typical case of dose-sensitive diseases. To identify small molecule compounds that can mediate the expression of PMP22 we developed a phenotypic assay screening strategy by utilizing genome editing techniques to construct Schwann cell lines containing novel reporter technology to monitor the transcriptional or translational regulation of PMP22. For high sensitivity we use a bioluminescent reporter system embedded in the 3' UTR of the PMP22 gene (S16(c9) Pmp22-F2sN) to identify compounds that inhibit gene expression. […] We can further discriminate the effect of all transcriptionally active molecules on PMP22 translation or stability with an assay that incorporates a short NLuc peptide (HiBiT) at the C-terminus of expressed PMP22 (S16(f8) PMP22-HiBiT) allowing alpha complementation and luminescence detection of membrane-associated PMP22 protein. These assays were screened against the NCATS Sytravon Library Collection. Miniaturization of these assays to 1536-well plate format for quantitative high throughput screening (qHTS) yielded rich data sets immediately from the qHTS assay (S16(c9) Pmp22-F2sN), when compared with data from a cell viability assay (Cell TiterGlo) to identify compounds that decreased the output signals through cellular toxicity to streamline the selection process of actives for subsequent characterization using the HiBiT assay (S16(f8) PMP22-HiBiT).
Biochemical FLuc assay PROTOCOL TABLE (format as described by Inglese J, Shamu CE and Guy RK. 2007) SEQUENCE No. (e.g., 1, 2, 3, etc.); PARAMETER (e.g., Cells, Incubation, Reagent, etc.); VALUE and DESCRIPTION. 1. Reagent. Add 3 uL substrate per well into Greiner 1536-well white/solid bottom high base, medium binding plates. 2. Compounds. Library compounds and controls added at 23nL per well, transferred by Pin Tool. 3. Incubation. Incubate plates 15 min at ambient temperature. 4. Reagent. Add 1uL FLuc enzyme solution per well of Greiner 1536-well plates. 5. Incubation. Incubate plates at room temperature for 10 min., protect from light. 6. Detector. FLuc luminescence measured using CCD-based camera (Viewlux). NOTES (numbers refer to Sequence numbers above; values are from representative experiments) 1. Dispense freshly prepared substrate (final concentration of 10 uM D-Luciferin, 10 mM Mg-Acetate, 50 mM Tris Acetate pH 7.6, 10 uM ATP, 0.01 % Tween-20, 0.05 % BSA) into 1,536-well Greiner white/solid bottom high base, medium binding plates. Protect from light. 4. Freshly prepared enzyme solution containing 10 nM P. pyralis in 50 mM Tris Acetate was filtered through a […] prior to dispensing. 6. Luminescence Read (Fluc): Clear filter; Exposure = 10 sec, Gain = High, Speed = Slow, Binning = 2X REFERENCES: 1. Inglese J, Shamu CE and Guy RK, Reporting data from high throughput screening of small molecule libraries, Nature Chemical Biology, 2007, 3(8): 438-441. doi.org/10.1038/nchembio0807-438 2. Yasgar A, Shinn P, Jadhav A, Auld DS, Michael S, Zheng W, Austin CP, Inglese J and Simeonov A, Compound Management for Quantitative High-Throughput Screening. J. Assoc. Lab. Auto., 2008, 13: 79-89. doi: 10.1016/j.jala.2007.12.004 3. […] Chemistry & Biology, 2012, 19: 1060-1072. doi.org/10.1016/j.chembiol.2012.07.015

Sequence of Luciferin 4-monooxygenase (Photinus pyralis) (P08659 whole entry, looked up): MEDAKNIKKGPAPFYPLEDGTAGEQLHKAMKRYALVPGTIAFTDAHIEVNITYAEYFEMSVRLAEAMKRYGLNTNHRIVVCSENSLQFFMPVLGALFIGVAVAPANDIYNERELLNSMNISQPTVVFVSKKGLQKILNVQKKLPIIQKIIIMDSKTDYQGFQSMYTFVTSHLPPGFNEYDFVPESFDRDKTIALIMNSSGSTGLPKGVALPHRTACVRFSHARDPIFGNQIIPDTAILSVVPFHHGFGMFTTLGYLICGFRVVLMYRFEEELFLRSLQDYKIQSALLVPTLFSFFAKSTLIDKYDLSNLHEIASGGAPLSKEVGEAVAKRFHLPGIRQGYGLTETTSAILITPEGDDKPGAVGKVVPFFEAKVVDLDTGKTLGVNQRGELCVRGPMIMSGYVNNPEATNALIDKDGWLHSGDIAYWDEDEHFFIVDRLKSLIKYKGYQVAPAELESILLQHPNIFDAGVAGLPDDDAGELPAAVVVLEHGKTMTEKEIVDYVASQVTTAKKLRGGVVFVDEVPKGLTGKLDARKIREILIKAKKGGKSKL

SMILES | activity, negative = inhibition
Cc1ccc(C)n1-c1nnc(N2CCC(C(=O)NCc3ccccc3Cl)CC2)s1 | 3.2% (inactive)
Cc1cc(OCC(=O)NCC2(N(C)C)CCCCC2)cc(C)c1Cl | -9.58% (inactive)
Cc1ccc(NC(=O)c2nc(S(=O)(=O)Cc3cccc(C)c3)ncc2Cl)cc1 | -10.5% (inactive)
CCc1ccc(C2CC(=O)c3c([nH]c(C(=O)OCc4ccc(C)cc4)c3C)C2)cc1 (centres undefined) | 0.949% (inactive)
Cc1sc(C2C(C#N)=C(N)N(c3cccc(Cl)c3)C3=C2C(=O)CCC3)cc1CN1CCOCC1 (centres undefined) | 1.68% (inactive)
CCOC(=O)c1c(C)[nH]c(CCC(=O)NCCCN2CCN(c3cc(C)ccc3C)CC2)c1C | -2.52% (inactive)
CCOC(=O)C1CCN(C(=O)CSc2c3c(nc4ccc(Cl)cc24)CCCC3)CC1 | -10.6% (inactive)
CCOC(=O)c1c(C)[nH]c(CCC(=O)NCCCN2CCN(c3cccc(Cl)c3)CC2)c1C | 2.39% (inactive)
CCC1CCCCN1CCCNC(=O)c1cc2c(Cl)nc3ccccc3c2s1 (centres undefined) | -2.7% (inactive)
Cc1ccc(Cn2c(C)c3cnn(CC(=O)NCc4ccccc4)c(=O)c3c2C)cc1 | -12.3% (inactive)
CC(=O)N1CCCc2cc(S(=O)(=O)N3CCCC(C(=O)N4CCN(c5cccc(Cl)c5)CC4)C3)ccc21 (centres undefined) | -3.04% (inactive)
CCCN1C(=O)C(O)(CC(=O)c2ccc(CC)cc2)c2cc(Br)ccc21 (centres undefined) | -8.85% (inactive)
CCOc1ccc(NC(=O)c2c(NC(=O)Cc3ccccc3)sc3c2CCC(C)C3)cc1 (centres undefined) | -21.9% (inactive)
O=C(NCCCN1CCN(c2cccc(Cl)c2)CC1)c1nnc(Cc2ccc(F)cc2Cl)o1 | -10.3% (inactive)
Cc1cccc(Nc2cc(C)nc(-n3nc(C)cc3C)n2)c1 | -12.2% (inactive)
COc1cccc(NC(=O)CSC2=Nc3ccccc3C3=NC(CC(=O)NC4CCCCC4)C(=O)N23)c1 (centres undefined) | -5.76% (inactive)
Cc1cc(F)ccc1NS(=O)(=O)c1ccc(-n2cccn2)cc1 | 10.4% (inactive)
COc1ccc(CCNC(=O)c2cc(=O)c3c(C)cc(C)cc3o2)cc1OC | -17.4% (inactive)
Cc1nnc(SCC(=O)NCc2ccccc2Cl)c2nn(-c3ccccc3)c(C)c12 | -3.49% (inactive)
CCCn1c2ccccc2c2cnn(CC(=O)NCC3CCN(Cc4ccc(C)cc4)CC3)c(=O)c21 | 11.2% (inactive)

SMILES | activity, negative = inhibition
CCCCOc1ccc(CN2C(=O)C(=O)c3cc(Br)cc(C)c32)cc1OC | -19.2% (inactive)
CCCn1c(=N)c(C(=O)NCc2ccccc2)cc2c(=O)n3cccc(C)c3nc21 | -4.12% (inactive)
CCOC(=O)c1ccc(NC(=O)CSc2nc3c([nH]c4ccccc43)c(=O)n2C)cc1 | -12.3% (inactive)
Cc1ccc(CCNC(=O)C2CCN(c3nnc(-n4cccc4CNc4ccc(C)cc4)s3)CC2)cc1 | -6.01% (inactive)
Cc1ccccc1CNC(=O)CSc1nnc(C)c2c(C)n(-c3ccccc3)nc12 | -2.97% (inactive)
CCOCCCNC(=O)c1c(NC(=O)c2nc(SC)ncc2Cl)sc2c1CCCC2 | 5.33% (inactive)
CCOC(=O)c1ccc(N2C(=O)c3n[nH]c(C)c3C2c2ccc(O)c(OC)c2)cc1 (centres undefined) | 5.22% (inactive)
CCCS(=O)(=O)c1ncc(Cl)c(C(=O)Nc2scc(-c3ccccc3)c2C(=O)OCC)n1 | -3.4% (inactive)
CCC1=Nc2cc(C(=O)NCCCOC(C)C)ccc2Sc2ccc(C)cc21 | 7.24% (inactive)
O=C(CCS(=O)(=O)c1ccccc1)N(Cc1cccnc1)c1nc2c(F)cccc2s1 | -3.07% (inactive)
O=S(=O)(c1ccc(Cl)cc1)c1nnn2c1nc(NC1CCCC1)c1sccc12 | -5.21% (inactive)
CC(C)(C)c1ccc(C(=O)NCC(c2ccco2)S(=O)(=O)c2ccc(F)cc2)cc1 (centres undefined) | -13.4% (inactive)
COc1cccc(NC(=O)N(Cc2cn(C)c3ccccc23)C2CCCCCC2)c1 | 0.718% (inactive)
Cc1ccc(OCCSc2nc3ccc(NC(=O)COc4ccc(C)cc4)cc3s2)cc1 | 2.02% (inactive)
O=C(c1ccc(C(F)(F)F)cc1)N1CCC(c2nc(-c3ccc(S(=O)(=O)N4CCCC4)cc3)no2)CC1 | -8.99% (inactive)
COc1ccc(-c2onc(C)c2C)cc1S(=O)(=O)NCC1CCN(Cc2cccc(F)c2)CC1 | -1.38% (inactive)
COc1ccccc1Nc1c2c(nc3ccc(NC(=O)/C=C/c4cc(OC)c(OC)c(OC)c4)cc13)CCCC2 | 14.3% (inactive)
COc1ccccc1-c1cc(C(F)(F)F)nc(S(=O)(=O)CCCC(=O)Nc2ccc(F)cc2F)n1 | -2.16% (inactive)
O=C(c1ccc2c(c1)N(Cc1ccc(F)cc1)C(=O)c1ccccc1S2(=O)=O)N1CCN(c2ccccn2)CC1 | 9.29% (inactive)
